These results are taken from article PMC5540273 (PLoS ONE, 2017).

Test [1] relates to FYN. As to conditions: concentration: 1 μM, replicates: in singlicate; n = 1.
The subject of test [2] is GAK. To be noted: concentration: 1 μM, replicates: in singlicate; n = 1.
The subject of test [3] is T1, GCN2(Kin.Dom.2,S808G).
T1 construct: gene EIF2AK4
As to conditions: concentration: 1 μM, replicates: in singlicate; n = 1.

Test [4] deals with GRK1. To be noted: concentration: 1 μM, replicates: in singlicate; n = 1.
For test [5], the system named is T2, GRK2.
T2 construct: gene ADRBK1
To be noted: concentration: 1 μM, replicates: in singlicate; n = 1.

For test [6], the system named is T3, GRK3.
T3 construct: gene ADRBK2
As to conditions: concentration: 1 μM, replicates: in singlicate; n = 1.

For test [7], the system named is GRK4. To be noted: concentration: 1 μM, replicates: in singlicate; n = 1.
The subject of test [8] is GRK7. To be noted: concentration: 1 μM, replicates: in singlicate; n = 1.
Test [9] deals with GSK3A. To be noted: concentration: 1 μM, replicates: in singlicate; n = 1.
Test [10] concerns GSK3B. To be noted: n = 1.
Test [11] relates to T4, HASPIN.
T4 construct: gene GSG2
To be noted: concentration: 1 μM, replicates: in singlicate; n = 1.

The subject of test [12] is HCK. As to conditions: concentration: 1 μM, replicates: in singlicate; n = 1.
The test system of test [13] is HIPK1. As to conditions: concentration: 1 μM, replicates: in singlicate; n = 1.
Test [14] deals with HIPK2. As to conditions: concentration: 1 μM, replicates: in singlicate; n = 1.
The test system of test [15] is HIPK3. As to conditions: concentration: 1 μM, replicates: in singlicate; n = 1.
Test [16] has as its system HIPK4. To be noted: concentration: 1 μM, replicates: in singlicate; n = 1.
The subject of test [17] is HPK1. To be noted: concentration: 1 μM, replicates: in singlicate; n = 1.
Test [18] relates to HUNK. As to conditions: concentration: 1 μM, replicates: in singlicate; n = 1.
Test [19] deals with ICK. As to conditions: concentration: 1 μM, replicates: in singlicate; n = 1.
The test system of test [20] is IGF1R. As to conditions: concentration: 1 μM, replicates: in singlicate; n = 1.
Where [21] appears, read: concentration: 1 μM, replicates: in singlicate.

Like-named read-outs stand apart in the source and are kept apart here.
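Note: KINOMEscan kinase panel screen.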

With `NCCCC(NC(=O)c1cc(Br)c(-c2ccnc3[nH]ccc23)s1)c1ccccc1.O=C(O)C(F)(F)F.O=C(O)C(F)(F)F` (stereo not shown) [GSK1287544], the “%Inh” value in test [1] is reported as 2%; in test [2] it was 23%; in test [3], 7%; in test [4] it was 68%; in test [5], 75%; in test [6], 85%. The “%Inh” value in test [7] amounted to 57%; in [8], 83%; in test [9], 0%; in [10] (setting [21]), 15%; in test [11], 95.7%; in test [12], 0%. In addition, the “%Inh” value in test [13] came out at 39%; in test [14] it was 14%; in test [15], 62%; in test [16] it was 82%; in [17], 62%; in [18] it was 0%. Besides, the entries for the “%Inh” value in test [19] and in test [20] were 23% and 2%, respectively.
Consider `COc1ccc(Nc2nccc(N3CCC(NC(=O)Nc4cccc(OC)c4)C3)n2)cc1` (stereo not shown) [GSK1379742], for which the “%Inh” value in test [1] is given as 0%; in [2] it was 23%; in [3] it was 6%; in test [4], 0%; in test [5], 0%; in [6], 22%. In addition, the “%Inh” value in test [7] was 0%; in test [8], 0%; in [9] it was 13%; in test [10] (setting [21]), 2%; in [11], 10%; in [12] it was 0%. Further, the “%Inh” value in test [13] worked out at 0%; in [14], 28%; in test [15], 19%; in [16] it was 0%; in [17], 56%; in [18], 24%. The “%Inh” value in test [19] and in test [20] was 0% each time.
Regarding `c1ccc(Oc2ccc(Nc3ccnc4cc(-c5ccc(CNCCN6CCOCC6)o5)ccc34)cc2)nc1` [GW567145], the “%Inh” value came out at 57% in test [1]; 82% in test [2]; 0% in test [3]; 0% in test [4]; 0% in test [5]; 48% in [6]. Moreover, the “%Inh” value is listed as 0% in test [7]; 0% in [8]; 6% in [9]; 0% in test [10] (setting [21]); 43% in test [11]; 76% in test [12]. Besides, the “%Inh” value in test [13] was 0%; in test [14], 0%; in [15] it was 10%; in [16], 0%; in test [17], 15%; in test [18], 12%. Besides, the “%Inh” value in test [19] and in test [20] was 0% throughout.
For `C[C@@H]1CC[C@@H](C(=O)Nc2ccccc2)CN1c1cc(-c2ccc3c(N)n[nH]c3c2)nc(N)n1` [GSK2286062], the “%Inh” value amounted to 25% in test [1]; 19% in test [2]; 0% in test [3]; 0% in test [4]; 0% in [5]; 10% in test [6]. Further, the “%Inh” value in test [7] was 0%; in [8], 0%; in [9], 0%; in [10] (setting [21]), 0%; in [11], 5%; in test [12], 0%. The “%Inh” value in test [13] is on record as 0%; in test [14], 0%; in [15] it was 0%; in test [16], 25%; in test [17], 36%; in test [18] it was 11%. The “%Inh” value in [19] is given as 0%; in [20], 23%.
For the compound `Cc1cccc(NC(=O)Nc2ccc(Oc3ncnc4ccn(C)c34)cc2)c1`, the “%Inh” value in [1] worked out at 0%; in [2], 0%; in [3] it was 0%; in test [4], 4%; in [5], 0%; in test [6] it was 0%. The “%Inh” value in test [7] worked out at 0%; in test [8], 0%; in test [9], 0%; in [10] (setting [21]), 0%; in [11] it was 0%; in [12], 25%. Further, the “%Inh” value in test [13] worked out at 24%; in test [14], 0%; in test [15], 0%; in test [16], 52%; in test [17], 31%; in test [18] it was 4%. Moreover, the “%Inh” value in [19] and in [20] was 0% throughout.
With `COc1cccc(C2=C(Nc3ccc(Cl)c(C(=O)O)c3)C(=O)NC2=O)c1` [SB-390769], the “%Inh” value in [1] is on record as 17%; in [2], 8%; in [3], 100%; in [4], 100%; in test [5], 0%; in test [6] it was 59%. In addition, the “%Inh” value in [7] amounted to 14%; in [8], 0%; in test [9] it was 56%; in [10] (1 µM), 34%; in test [11], 0%; in test [12], 0%. The “%Inh” value in test [13] came out at 7%; in test [14], 0%; in test [15], 11%; in [16], 0%; in test [17] it was 55%; in test [18], 0%. Moreover, the “%Inh” value in test [19] amounted to 10%; in test [20] it was 26%.
As for `O=C(Nc1n[nH]c2nc(-c3ccc(O)cc3)ccc12)C1CC1` [SB-710363], the “%Inh” value in [1] is on record as 0%; in test [2] it was 8%; in test [3], 0%; in test [4], 34%; in test [5], 0%; in [6] it was 16%. The “%Inh” value in test [7] was determined as 20%; in test [8], 13%; in test [9], 98.8%; in test [10] (1 µM), 95.6%; in test [11], 36%; in test [12], 35%. Also, the “%Inh” value in [13] was 94.4%; in [14], 91.8%; in test [15], 90.5%; in test [16] it was 21%; in [17], 17%; in [18], 0%. Further, the results for the “%Inh” value in test [19] and in test [20] were 98.5% and 0%, respectively.
For the compound `CCS(=O)(=O)c1ccc(OC)c(Nc2nccc(-c3c(-c4cccc(NC(=O)c5c(F)cccc5F)c4)nn4ncccc34)n2)c1` [GSK326180], the “%Inh” value in test [1] turned out to be 53%; in test [2] it was 0%; in test [3], 8%; in [4] it was 0%; in test [5] it was 0%; in test [6], 17%. Also, the “%Inh” value came to 0% in [7]; 0% in test [8]; 12% in test [9]; 2% in test [10] (setting [21]); 0% in test [11]; 77% in test [12]. Moreover, the “%Inh” value in test [13] was determined as 0%; in test [14] it was 0%; in test [15], 1%; in test [16] it was 0%; in test [17], 25%; in test [18], 22%. Moreover, the “%Inh” value is given as 21% in [19] and 57% in test [20].
